Experimental data published in PubChem BioAssay (NCATS).
Results filed as inconclusive are left out. Calls of active or inactive are those of the source. Calls come from the whole dose curve; as a rule, active = well fitted inhibition curve with a large enough effect; inconclusive = small, poorly fitted or top-dose-only effect; inactive = flat fitted curve, though single readings scatter.

Key:
Assay in all cases: Cytotoxic Profiling of Annotated Libraries Using Quantitative High-Throughput Screening (AID 1296008); note: nearly all actives have a fitted effect of over 60% in size
Details in all cases: Five cell lines viability, CellTiter-Glo ATP luminescence, 48-72 h; max response: hits give low values
CRL-7250 = system: CRL-7250
Outline: (§1)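 Cells exposed to compounds for 48 or 72 hr at 37 degrees Celsius. Viability read as ATP-coupled luminescence with CellTiter-Glo after 10 min at room temperature.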

HaCat = system: HaCat
Outline: as §1

KB-3-1 = system: KB-3-1
Outline: as §1

NIH3T3 = system: NIH3T3
Outline: as §1

Measured: max response
% is set by controls: 0 for no effect and ±100 for the full control effect.

C=C[C@H]1[C@H](O[C@@H]2O[C@H](CO)[C@@H](O)[C@H](O)[C@H]2O)OC=C(C(=O)OC)[C@H]1CCO
inactive: CRL-7250 -6.38% | HaCat | KB-3-1 5.52% | NIH3T3 -6.64%

Nc1ccc(-n2nc(C(F)(F)F)cc2C(F)(F)F)cc1
inactive: CRL-7250 1.57% | HaCat | KB-3-1 7.09% | NIH3T3

C[C@@H]1CC[C@]2(C(=O)O)CC[C@]3(C)C(=CCC4[C@@]5(C)C[C@@H](O)[C@@H](O)C(C)(C)C5CC[C@]43C)C2[C@]1(C)O (stereo not given in full)
inactive: CRL-7250 -1.23% | HaCat -10.3% | KB-3-1 9.05% | NIH3T3 -8.5%

CCC(C)/C=C(C)/C=C/C1=CC2=C(Cl)C(=O)C(C)(OC(C)=O)C(=O)C2=CN1C(CCCN=C(N)N)C(=O)O (stereo not given)
inactive: CRL-7250 -3.35% | HaCat | KB-3-1 7.97% | NIH3T3 -0.868%

O=C(O)c1cc(O[C@@H]2O[C@H](CO)[C@@H](O)[C@H](O)[C@H]2O)ccc1O
inactive: CRL-7250 -1.11% | HaCat | KB-3-1 1.47% | NIH3T3

O=C(O)CC1CCC(c2ccc(-c3ccc(Nc4ccc(C(F)(F)F)nc4)cn3)cc2)CC1 (stereo not given)
inactive: CRL-7250 3.84% | HaCat | KB-3-1 -6.84% | NIH3T3 2.56%

CC1(C)CC[C@]2(C(=O)O)CC[C@]3(C)C(=CCC4[C@@]5(C)C[C@H](O)[C@H](O[C@@H]6O[C@H](CO)[C@@H](O)[C@H](O)[C@H]6O)[C@@](C)(CO)C5[C@H](O)C[C@]43C)[C@@H]2C1 (stereo not given in full)
inactive: CRL-7250 3.07% | HaCat | KB-3-1 3.96% | NIH3T3

C=C1CCC2C(C)(C)CCC[C@]2(C)[C@H]1CC/C(C)=C/C(=O)O (stereo not given in full)
inactive: CRL-7250 | HaCat | KB-3-1 -7.37% | NIH3T3 2.18%

CC1=C2C[C@@]3(C)[C@@H](CCC[C@@H]3C)C[C@@]2(O)OC1=O
inactive: CRL-7250 | HaCat | KB-3-1 8.04% | NIH3T3

C=C1C(=O)O[C@@H]2CC(C)=C([C@@H](C)CCCOC(C)=O)[C@@H](O)[C@H]12
inactive: CRL-7250 0.455% | HaCat | KB-3-1 6.41% | NIH3T3

C=C1CC[C@@H]2[C@](C)(CO)[C@H](O[C@@H]3O[C@H](CO)[C@@H](O)[C@H](O)[C@H]3O)CC[C@@]2(C)[C@@H]1C/C=C1/C(=O)OC[C@H]1O
inactive: CRL-7250 -3.97% | HaCat | KB-3-1 -0.713% | NIH3T3 -0.313%

C=C1C[C@]23C[C@H]1CC[C@H]2[C@]1(C)CC[C@H](O)[C@@](C)(C(=O)O)[C@H]1[C@@H]3C(=O)O
inactive: CRL-7250 -9.09% | HaCat | KB-3-1 -2.4% | NIH3T3 2.39%

OC[C@H]1O[C@@H](OCc2ccccc2)[C@H](O)[C@@H](O)[C@@H]1O
inactive: CRL-7250 0.468% | HaCat | KB-3-1 1.59% | NIH3T3

C=C1C(O)CC2C(C(=O)O)=COC(OC3OC(CO)C(O)C(O)C3OC(=O)/C=C\c3ccc(O)cc3)C12 (stereo not given)
inactive: CRL-7250 0.287% | HaCat | KB-3-1 0.941% | NIH3T3

C[C@@H]1O[C@@H](O[C@H]2[C@H](O[C@H]3[C@H](O[C@H]4CC[C@@]5(C)C(CC[C@]6(C)C5CC=C5[C@@H]7CC(C)(C)C[C@@H](O)[C@]7(C)CC[C@]56C)[C@@]4(C)CO)O[C@H](C(=O)O)[C@@H](O)[C@@H]3O)O[C@H](CO)[C@H](O)[C@@H]2O)[C@H](O)[C@H](O)[C@H]1O (stereo not given in full)
inactive: CRL-7250 3.95% | HaCat | KB-3-1 | NIH3T3

O=C(Nc1ccc(N2CCC(C(=O)N3CCOCC3)CC2)cc1)c1cnc(Oc2ccccc2)nc1
inactive: CRL-7250 -3.51% | HaCat | KB-3-1 -6.22% | NIH3T3 -17.6%

CCOc1ncc(S(=O)(=O)N2CCN(CC)CC2)cc1-c1nc2c(CC)n(CCOC)nc2c(=O)[nH]1
inactive: CRL-7250 | HaCat 2.49% | KB-3-1 | NIH3T3

O=C(/C=C/c1ccccc1)OC[C@H]1O[C@@H](OC(=O)c2cc(O)c(O)c(O)c2)[C@H](O)[C@@H](O)[C@@H]1O
inactive: CRL-7250 | HaCat | KB-3-1 6.66% | NIH3T3 3.75%

COC(=O)C(CC1CCCC1)c1ccc(S(C)(=O)=O)cc1 (stereo not given)
inactive: CRL-7250 | HaCat | KB-3-1 | NIH3T3 2.5%

C[C@@H]1O[C@@H](O[C@H]2[C@H](OC(=O)[C@]34CCC(C)(C)C[C@H]3C3=CCC5[C@@]6(C)C[C@@H](O)[C@@H](O)[C@@](C)(CO)C6[C@H](O)C[C@@]5(C)[C@]3(C)CC4)OC[C@H](O)[C@@H]2O)[C@H](O)[C@H](O)[C@H]1O[C@@H]1OC[C@@H](O)[C@H](O[C@H]2O[C@H](C)[C@@H](O)[C@H](O)[C@@H]2O)[C@H]1O (stereo not given in full)
inactive: CRL-7250 1.4% | HaCat | KB-3-1 8.34% | NIH3T3
